Assay outcomes as filed in PubChem.
Most compounds without a hit are left out; they make up all but 11% or so of the library.
PNC inhibitor: perinucleolar compartment assembly inhibition; hit rate 3.1% among 140,000; PC3M PTB-GFP, PNC prevalence imaging, 16 h; active compounds read low; activity change (PNC), negative = inhibition, % at 10 µM;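 active means readout at or below -70, meaning at least 70% loss of cells showing the perinucleolar compartment, a nuclear body marking cancer cells; inconclusive means readout between -30 and a set limit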;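 further: plate controls were DMSO wells for no effect and camptothecin positive control wells for full effect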
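PC3M cells stably expressing PTB-GFP, 750–1000 cells/well, treated 16 h at 37 °C with compound (23 nl of library stock), in duplicate. After paraformaldehyde fixation and Hoechst stain, imaged at 20x; PNC prevalence scored by image analysis.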
HPGD block: blocks human HPGD enzyme activity | purified HPGD, NADH fluorescence kinetic, PGE2 substrate | Potency, µM, for the others: at the top dose activity change, negative = inhibition, usual class: inhibitors | hit rate 4.3% among 150,000; active means well fitted inhibition curve with a large enough effect, not every such curve was filed as active; inconclusive means small, poorly fitted or top-dose-only effect, or another doubt; inactive means no such curve, though single readings can be large or run the other way; further: potency means the concentration at half of the fitted maximal effect; on the % scale 0 is the no-effect control and ±100 the full control effect
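NADH formation kinetics: reaction with 30 uM PGE2 and 1 mM NAD+ (final), 20 nM enzyme, Tris-HCl pH 8 with Tween 20, after 15 min compound preincubation at room temperature. Fluorescence change, last versus first of five reads.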
ALDH1A1 block: inhibitors of human aldehyde dehydrogenase 1A1 | P00352 | Potency, µM (titrated, usually from 75.3 µM), for the others: at the highest dose activity, negative = inhibition, hits mostly inhibitors | Purified ALDH1A1, NADH fluorescence, propionaldehyde substrate | hit rate 7.3% among 220,000; active means well fitted inhibition curve with a large enough effect, not every such curve was filed as active; inconclusive means small, poorly fitted or top-dose-only effect, or another doubt; inactive means no such curve, though single readings can be large or run the other way;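 further: potency means the concentration at half of the fitted maximal effect; plate controls were no enzyme wells and a reference inhibitor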
HTT cytoprotect: Huntington cell model cytoprotection by ATP luminescence | hit rate 0.14% among 230,000 | PC12 HTT-Q103 induced, cytoprotection, ATP luminescence, 40 h | Potency, µM (titrated, usually from 56.4 µM), for inactives: cytoprotection (ATP increase), hits mostly activators; further: potency means the concentration at half of the fitted maximal effect; % of control where 0% means no effect; nearly all actives have a fitted effect of over 45% in size
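PC12 cells stably carrying ecdysone-inducible Htt exon 1 (Q103)–GFP were induced with 100 nM tebufenozide (final) alongside library compounds in a dose series. Cytoprotection was scored as retained ATP by ATPlite luminescence.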
HttQ103 aggreg: inhibitors of mutant huntingtin aggregate formation in PC12 cells; PC12 HttQ103-GFP aggregates, Acumen cytometry, 40 h; Potency, µM (highest dose often 46.1 µM), without a hit: at the top dose activity change, negative = inhibition, hits mostly inhibitors; hit rate 1.1% among 220,000; AID 1688; further: potency means the concentration at half of the fitted maximal effect; on the % scale 0 is the no-effect control and ±100 the full control effect; nearly all actives have a fitted effect of over 60% in size
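PC12 cells with ecdysone-inducible HTT exon1 Q103-GFP, induced by 100 nM tebufenozide, given compounds in a concentration series. GFP aggregates (1–25 um, 6 SD above background) counted in lysates by laser-scanning cytometry, 488 nm excitation.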
CBFb RUNX1 block: CBF-beta/RUNX1 interaction disruption. Q01196+Q13951. AlphaScreen CBFb-His/RUNX1-biotin binding, biochemical. Potency, µM (top dose mostly 59.8 µM), inactives show top-dose activity, negative = inhibition, hits mostly inhibitors. 230,000 tested, under 10 active; further: % of control where 0% means no effect
Target sequence (Q01196 whole entry, looked up): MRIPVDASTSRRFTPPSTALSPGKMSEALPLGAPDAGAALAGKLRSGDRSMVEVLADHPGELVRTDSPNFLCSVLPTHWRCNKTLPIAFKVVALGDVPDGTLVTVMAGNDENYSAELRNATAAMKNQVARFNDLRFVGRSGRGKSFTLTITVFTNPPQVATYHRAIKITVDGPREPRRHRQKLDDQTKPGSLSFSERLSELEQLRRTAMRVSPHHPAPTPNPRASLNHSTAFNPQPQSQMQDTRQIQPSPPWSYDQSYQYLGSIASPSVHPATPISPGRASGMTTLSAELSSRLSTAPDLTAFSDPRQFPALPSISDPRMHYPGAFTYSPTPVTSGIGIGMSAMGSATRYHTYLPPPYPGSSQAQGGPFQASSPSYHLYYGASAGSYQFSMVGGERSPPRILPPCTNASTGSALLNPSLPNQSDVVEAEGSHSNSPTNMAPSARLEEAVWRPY
Target sequence (Q13951 whole entry, looked up): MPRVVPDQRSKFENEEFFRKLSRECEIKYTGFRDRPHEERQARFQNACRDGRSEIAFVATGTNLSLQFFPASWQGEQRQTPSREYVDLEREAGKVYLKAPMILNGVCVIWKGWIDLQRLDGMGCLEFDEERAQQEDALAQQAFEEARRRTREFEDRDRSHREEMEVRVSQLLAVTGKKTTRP
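CBF-beta (His) and RUNX1 (biotin), 30 nM each; 20 min preassociation; + compound, 15 min; + beads 50 ng each (Ni, streptavidin), 90 min; RT; AlphaScreen read.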
* = called active by the depositor; ? = inconclusive; · = no result shown; [ ] = another dose, or the depositor's remark. Unless noted, the call rests on the fitted dose curve; in most records, active means well fitted curve in the direction sought with a large enough effect; inconclusive means small, poorly fitted or top-dose-only effect, or another doubt; inactive means no such curve, though single readings can be large; an effect the other way counts as inactive or inconclusive.

SMILES	PNC inhibitor	HPGD block	ALDH1A1 block	HTT cytoprotect	HttQ103 aggreg	CBFb RUNX1 block
CN(c1cccc(Cl)c1)S(=O)(=O)c1cccc(C(=O)Nc2nc3ccccc3[nH]2)c1	?	-29%	6%	7%[1.9 µM]	20µM*	-9%
O=C(/C=C/c1ccc(S(=O)(=O)N2CCOCC2)cc1)NCc1ccccc1Cl	42	-11%	8.9µM*	5%[10 µM]	4%	-22%
COc1cc(NCCC(=O)O)c2ncccc2c1	·	-14%	22%[13.5 µM]	-7%[10 µM]	·	·
Cc1cc(C2(c3cc(C)c(O)cc3C)OS(=O)(=O)c3ccccc32)c(C)cc1O	·	-13%	28µM*	5%	·	12%[21.7 µM]
CC(C)CC(=O)Nc1ccc(Nc2ccccc2)cc1	-100*	11µM*	0%	-2%[10 µM]	-1%	-11%
Cc1cc(C=C2C(=O)c3ccccc3C2=O)c(C)n1-c1ccccc1	50	-17%	16µM*	-8%	-28%	-5%
c1cncc(-c2nc(NCCCn3ccnc3)c3ccccc3n2)c1	·	·	6%	?	-16%	?
CN(C)C(=O)C12CCC(C)(c3nc4ccccc4nc31)C2(C)C (centres undefined)	26	-3%	-1%	5%[1.9 µM]	-1%	0%
N#C/C(=C\c1cccn1-c1ccccc1)C(=O)NC1CCCCC1	11	-19%	7.1µM*	-15%[1.9 µM]	17%	0%
Cc1cnc(CNc2cc(-c3cccnc3)ncn2)cn1	·	·	-9%	?	·	·
C/C=C/COC(=O)c1[nH]c2c(c1C)C(=O)CC(c1ccco1)C2 (centres undefined)	-102*	-13%	?	-36%[10 µM]	10%	-14%
CC(=O)NNC(=S)NC(=O)c1ccccc1	·	·	18µM*	-72%	-11%	-4%
COCCn1nnnc1C(c1cc2cccc(C)c2[nH]c1=O)N1CCN(c2ccccc2F)CC1 (centres undefined)	8	-17%	16µM*	-17%	-2%	-2%
Cc1c(C)[n+](=O)c(-c2ccc(Br)cc2)c(C)n1[O-]	·	·	·	-8%[10 µM]	-26%[9.22 µM]	8%
Cc1ccc(S(=O)(=O)NC(=O)c2ccc(-c3ccc(-c4ccccc4)cc3)o2)c(C)c1	48	?	?	·	7%	-4%[2.36 µM]
O=[N+]([O-])c1nn(-c2ccc3c(c2)OCCO3)n(O)c1=Nc1ccccc1	?	-3%	11µM*	-10%[10 µM]	10%	10%
COCCNC(=O)c1noc2c1CCc1cc(OC)ccc1-2	37	25µM*	-2%	-51%	-7%	-2%
COc1ccccc1NC1=CC(=O)CC(c2ccccc2)C1 (centres undefined)	-96*	-6%	-14%	-64%[10 µM]	?	7%
Cc1nc2cc(N3CCN(C)CC3)c(NC(=O)Cc3ccccc3)cc2c(=O)n1Cc1ccccc1	44	·	18µM*	-21%[10 µM]	2%	1%
CCCn1c(C)cc(C(=O)CSc2nnc3n(CCC)c(=O)c4ccccc4n23)c1C	-10	-11%	1%	-6%[10 µM]	?	2%
Cc1ccccc1OCC(=O)Nc1ccc(Cc2ccncc2)cc1	?	18µM*	?	7%[10 µM]	-5%	-3%
COCCCNC(=O)CCCOc1ccccc1	?	14µM*	-11%	-15%	22%	13%
COC(=O)c1cc2ccc(OC)c(OC)c2c(=O)s1	-11	-15%	2%	23%[10 µM]	-18%	5%
Cc1cc2nncn2c(Cc2ccccc2)n1	21	-7%	3%	14%	-17%	3%
CN(C)c1nc(Cl)nc(N(C#N)CCOc2ccccc2)n1	·	·	14µM*	?	-19%	0%
SMILES	PNC inhibitor	HPGD block	ALDH1A1 block	HTT cytoprotect	HttQ103 aggreg	CBFb RUNX1 block
CNc1ccc(Br)cc(C(=O)/C=C/c2cccc(OC)c2OC)c1=O	-22	14µM*	16µM*	-20%[10 µM]	?	?
CCN(CC)C(=O)c1sc(NC(=O)c2cc(-c3ccc(C)s3)nc3ccccc23)c(C(=O)OC)c1C	?	?	?	-4%	0%	5%
COc1ccc(N2C(=O)C(Cl)=C(Oc3cccc(OC)c3)C2=O)cc1	·	·	18µM*	?	?	-6%
Cc1noc(C)c1S(=O)(=O)Nc1ccc(C(=O)N2CCN(c3cccc(Cl)c3)CC2)cc1	17	-4%	10%	1%	?	-8%
Cc1ccc(S(=O)(=O)N/N=C2/CC(c3ccccc3)Oc3ccccc32)cc1[N+](=O)[O-] (centres undefined)	16	-29%	7.1µM*	-136%	?	0%
COc1ccc(Nc2nnc(-c3ccc(O)cc3)c3ccccc23)cc1	·	·	12%	-81%	6%[9.22 µM]	-5%
O=C(Nc1ccc(CN2CCOCC2)cc1)c1ccc(N2CCCC2)c([N+](=O)[O-])c1	·	·	11µM*	8%[10 µM]	8%	-28%
O=C(O)CCn1nnc2ccccc21	·	·	-1%	15%[10 µM]	12%[9.22 µM]	4%
O=[N+]([O-])c1ccc(C2=Nn3c(nnc3-c3ccc(Cl)cc3)SC2)o1	·	-10%	-9%[13.5 µM]	-47%[10 µM]	·	·
O=C(c1cnc2n(c1=O)CCS2)N(c1ccccc1)C1CCCCC1	-106*	-10%	3%	-5%	1%	5%
O=C(N/N=C/c1ccc([N+](=O)[O-])s1)c1ccccc1	·	·	-5%	-93%	?	6%
CC1CC(C)CN(CCOCCSc2ccccc2)C1 (centres undefined)	?	1%	14µM*	-17%[10 µM]	-12%	-17%
O=C(O)c1cnc(-c2ccccc2)nc1Sc1ccccc1	67	14µM*	-2%	-17%	13%	-3%
CC1(c2cnc(Nc3ccccc3)s2)CCC(=O)O1 (centres undefined)	-29	-15%	18µM*	10%	1%	7%
O=C(O)c1c2c(c(O)c3c1CN(C1CCCCC1)CO3)OCN(C1CCCCC1)C2	·	-13%	1%[13.5 µM]	-7%[10 µM]	·	·
